Results filed as inconclusive are left out. Calls of active or inactive are those of the source. Calls follow the shape of the dose curve; as a rule, active = well fitted activation curve with a large enough effect; inconclusive = small, poorly fitted or top-dose-only effect; inactive = no such curve, though single readings can be large or run the other way.
Experiment: qHTS assay for re-activators of p53 using a Luc reporter: Hit Validation with no p53 Expressed; also: 0% is about no effect
Conditions: p53-null cells, luciferase reporter counter-screen; series mostly up to 46.1 µM; activity change, positive = activation: at the top concentration
Procedure, shortened: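 Counter-screen of primary hits in a cell line not transfected with p53, in Opti-MEM with 10% FBS; compounds at several concentrations (10 mM stock, 1:5; top 46.1 µM in well), 24 h at 37 deg C, 5% CO2. Luminescence read after 10 min with Amplite reagent.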
For `COc1cccc(/C=N/NC(=O)c2nc(-c3ccccc3)cc(-c3ccccc3)n2)c1O`, the “activity change, positive = activation” value was 2.35% (inactive).
For `C#CCn1c(=NC(=O)c2cccs2)sc2cccc(OCC)c21`, the “activity change, positive = activation” value was -22.2% (inactive).
For `CC12CCC(C(=O)N(CSC(=S)N/N=C\c3ccccc3O)C1=O)C2(C)C` (centres undefined), the “activity change, positive = activation” value was 52% (inactive).
For `CCc1ccc(N=c2c([N+](=O)[O-])nn(-c3ccccc3)n2O)cc1`, the “activity change, positive = activation” value was -0.218% (inactive).
With `COc1ccc(N2CCN(C3CCCN(Cc4cccc(OC)c4)C3)CC2)cc1` (centres undefined) the “activity change, positive = activation” value was 19.7% (inactive).
With `Fc1cc(NCc2ccccc2)nc(NCc2ccccc2)n1` the “activity change, positive = activation” value was 8.92% (inactive).
With `O=C(Nc1nc(-c2ccco2)c(-c2ccco2)s1)c1ccc(F)cc1F` the “activity change, positive = activation” value was -21.9% (inactive).
For `Cc1ccc(N2C(=O)c3ccccc3C2C(=O)c2cc(C)ccc2O)cc1` (centres undefined), the “activity change, positive = activation” value was -38.5% (inactive).
For `O=C(NNc1c2ccccc2nc2ccccc12)c1ccc(O)cc1`, the “activity change, positive = activation” value was 9.35% (inactive).
With `CN1CCN(C2=C(Cl)C(=O)N(Cc3ccccc3)C2=O)CC1` the “activity change, positive = activation” value was -21.3% (inactive).
For `O=C(CSc1nnc(-c2ccc(O)cc2)o1)N1CCOCC1`, the “activity change, positive = activation” value was 88.1% (inactive).
With `Clc1cccc(N/N=C(\Cc2nc3ccccc3[nH]2)c2ccccc2)c1` the “activity change, positive = activation” value was -3.28% (inactive).
With `CN(C(=O)CSc1nnc(-c2ccco2)o1)C1CCCCC1` the “activity change, positive = activation” value was -25.1% (inactive).
In the case of `O=C(Cn1cc(SCc2ccc(F)cc2)c2ccccc21)N1CCOCC1`, the “activity change, positive = activation” value is reported as 16.4% (inactive).
With `Cc1c(C(=O)N(C)c2ccccc2Cl)cnn1-c1ccccc1` the “activity change, positive = activation” value was -31.1% (inactive).
With `O=c1c2ccccc2oc2ccc(-c3ccc4cc[nH]c4c3)cc12` the “activity change, positive = activation” value was 42.2% (inactive).
For `CCN(CC)C(=O)CNC(=S)N(CCCN1CCOCC1)Cc1cccs1`, the “activity change, positive = activation” value was 0.343% (inactive).
For `Cc1cc(CC(C)C)n(-c2nc3ccccc3c(=O)n2OCC(N)=O)n1`, the “activity change, positive = activation” value was -1.66% (inactive).
With `O=C(CC(Nc1ccc(F)cc1)C(=O)OCC(=O)c1cccs1)c1ccccc1` (centres undefined) the “activity change, positive = activation” value was 9.18% (inactive).
In the case of `COc1cc(C(=O)NCCc2cn3ccc(C)cc3n2)cc(OC)c1OC`, the “activity change, positive = activation” value is reported as -28.5% (inactive).
In the case of `CCCCC(=O)Nc1cccc(NC(=S)NC(=O)Cc2ccccc2)c1`, the “activity change, positive = activation” value is reported as 23% (inactive).
For `CN1CCN(C(=O)c2cc3ccccc3cc2O)CC1`, the “activity change, positive = activation” value was -18% (inactive).
In the case of `COc1ccc(CCC(=O)Nc2ccc(-c3noc(-c4ccc(OC)c(OC)c4)n3)cc2)cc1`, the “activity change, positive = activation” value is reported as 10.6% (inactive).
For `CC1Cc2ccccc2N1C(=O)COC(=O)C1(c2ccccc2F)CCCC1` (centres undefined), the “activity change, positive = activation” value was -13.2% (inactive).
In the case of `CCN(CC)c1ccc2cc(-c3nc4ccccc4n3C)c(=O)oc2c1`, the “activity change, positive = activation” value is reported as 1.98% (inactive).
With `O=C(NC(=S)Nc1cccc(O)c1)C1CCCCC1` the “activity change, positive = activation” value was 20.3% (inactive).
In the case of `Cc1cnc(C(=O)OCC(=O)c2csc(N3CCCCC3)n2)cn1`, the “activity change, positive = activation” value is reported as 19.9% (inactive).
With `Cc1ccc(S(=O)(=O)c2cn(CC(=O)Nc3ccccc3)c3ccc(F)cc3c2=O)cc1` the “activity change, positive = activation” value was -53.5% (inactive).
In the case of `c1ccc(Oc2cc(-n3cncn3)ncn2)cc1`, the “activity change, positive = activation” value is reported as 24.3% (inactive).
With `CC1CCCC(C)N1C(=O)CSc1nnc(-c2cccs2)o1` (centres undefined) the “activity change, positive = activation” value was 52.8% (inactive).
For `O=C(N/N=C/c1cn(-c2ccccc2)nc1-c1cc2ccccc2o1)c1ccccc1Br`, the “activity change, positive = activation” value was 41.5% (inactive).
With `Cc1ccc(C)c(Oc2cc(NC(=O)CCCn3nc(C)c([N+](=O)[O-])c3C)cc([N+](=O)[O-])c2)c1` the “activity change, positive = activation” value was -48.2% (inactive).
For `CCOC(=O)NC1(Nc2ccc(C)cc2)Oc2ccccc2O1`, the “activity change, positive = activation” value was 91% (inactive).
For `O=C1c2cccc3cc([N+](=O)[O-])cc(c23)C(=O)N1CCN1CCCC1`, the “activity change, positive = activation” value was -32.6% (inactive).
For `CN1CCN(c2ncnc3c2cnn3-c2ccc(Cl)cc2)CC1`, the “activity change, positive = activation” value was -9.81% (inactive).
For `O=C(Nc1ccc2ccccc2c1)c1ccc(Cl)cc1Cl`, the “activity change, positive = activation” value was -19.5% (inactive).
With `CCOc1ccc(N2C(=O)c3ccccc3NC2(C)CC)cc1` (centres undefined) the “activity change, positive = activation” value was 59.9% (inactive).
With `CCC(Sc1nc2ccccc2c(=O)n1CCN1CCOCC1)C(=O)NCc1cccnc1` (centres undefined) the “activity change, positive = activation” value was -26.9% (inactive).
For `Cc1nc2ccccc2nc(C)c1=NOCc1ccccc1Cl`, the “activity change, positive = activation” value was -25.3% (inactive).
